Experimental data published in PubChem BioAssay.
Values without a mark were called inactive. For part of these data: Results with a measured potency or affinity are listed apart. The source made the active and inactive calls. Unless noted, the rule behind the calls is not given here.

How the values were obtained:
[1] = antimalarial activity against Dd2 strain (AID 2302;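 active = growth inhibition above 50% at the single 2 µM test dose, taken to imply half-maximal potency below 2 µM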;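 note: 0% = DMSO untreated growth and 100% = chloroquine plus artemisinin killed control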); conditions: P. falciparum Dd2 in RBCs, LDH growth readout, 72 h; at 2 µM; active compounds read high
[2] = human hepatoma cell viability loss – ATP luminescence, cytotoxicity control for P. falciparum antimalarial project, primary screen (AID 2303;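 active = inhibition above 50%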;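 note: 0% = DMSO wells and 100% = digitonin-killed cells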); conditions: HepG2 viability, 24-48 h, at 10 µM, active compounds read high
[3] = molecular target: L-lactate dehydrogenase (Plasmodium falciparum (isolate CDC / Honduras)) (UniProt Q27743); test: PfLDH activity inhibition – cell lysate, 3D7 strain, counter-screen for P. falciparum growth inhibition project (AID 2304);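 note: 0% = vehicle and 100% = reference inhibitor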; conditions: P. falciparum 3D7 crude extract, LDH APAD/NBT absorbance; at 2 µM; active compounds read high
[4] = inhibition of 3D7 malaria parasite growth – strain 3D7 (AID 2306);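 note: 0% = DMSO wells and 100% = chloroquine plus artemisinin control wells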; conditions: P. falciparum 3D7 erythrocytic growth, LDH absorbance, 72 h; at 2 µM; active compounds read high
[5] = molecular target: Calcium-dependent protein kinase 1 (Plasmodium falciparum (isolate 3D7)) (UniProt P62344); test: PfCDPK1 kinase inhibitors, biochemical, TCAMS library (AID 1159585; cut-off not given, nearly all actives have IC50 up to about 0.98 µM;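 note: inhibitors leave more ATP so luminescence rises with inhibition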); conditions: recombinant PfCDPK1, Kinase-Glo ATP depletion luminescence
[6] = molecular target: Plasmodium falciparum protein kinase 6 (PK6, PF3D7_1337100) (UniProt Q8IDW1); test: PfPK6 kinase inhibitors, biochemical, TCAMS library (AID 1159586); conditions: recombinant PfPK6, Kinase-Glo ATP depletion luminescence
[7] = molecular target: Protein kinase 7 (PK7), Plasmodium falciparum 3D7 (PF3D7_0213400) (UniProt Q7YTF7); test: inhibition of Plasmodium PK7 catalytic activity – biochemical, TCAMS antimalarial set, Kinase-Glo luminescence (AID 1159587); conditions: recombinant PfPK7, Kinase-Glo ATP depletion luminescence
[8] = molecular target: Calcium-dependent protein kinase 4 (Plasmodium falciparum (isolate 3D7)) (UniProt Q8IBS5); test: PfCDPK4 kinase inhibitors, biochemical, TCAMS library (AID 1159588; cut-off not given, nearly all actives have IC50 up to about 0.91 µM); conditions: recombinant PfCDPK4, Kinase-Glo ATP depletion luminescence
Sequence of Calcium-dependent protein kinase 4 (Plasmodium falciparum (isolate 3D7)) (Q8IBS5 whole entry, looked up): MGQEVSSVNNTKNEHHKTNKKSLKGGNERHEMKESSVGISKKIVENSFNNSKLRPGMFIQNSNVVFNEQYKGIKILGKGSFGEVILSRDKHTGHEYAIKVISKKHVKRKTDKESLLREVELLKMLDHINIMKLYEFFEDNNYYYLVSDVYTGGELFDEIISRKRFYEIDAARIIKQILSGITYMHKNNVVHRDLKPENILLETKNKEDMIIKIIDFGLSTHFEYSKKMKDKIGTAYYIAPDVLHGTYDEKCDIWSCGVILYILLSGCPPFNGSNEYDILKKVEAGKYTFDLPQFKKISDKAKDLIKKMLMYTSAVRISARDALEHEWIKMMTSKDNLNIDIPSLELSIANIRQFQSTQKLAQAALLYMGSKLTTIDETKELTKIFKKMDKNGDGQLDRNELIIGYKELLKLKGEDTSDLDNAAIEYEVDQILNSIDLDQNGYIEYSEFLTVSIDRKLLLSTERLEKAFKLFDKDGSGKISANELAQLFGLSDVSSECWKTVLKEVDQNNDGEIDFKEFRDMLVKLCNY

Sequence of Calcium-dependent protein kinase 1 (Plasmodium falciparum (isolate 3D7)) (P62344 whole entry, looked up): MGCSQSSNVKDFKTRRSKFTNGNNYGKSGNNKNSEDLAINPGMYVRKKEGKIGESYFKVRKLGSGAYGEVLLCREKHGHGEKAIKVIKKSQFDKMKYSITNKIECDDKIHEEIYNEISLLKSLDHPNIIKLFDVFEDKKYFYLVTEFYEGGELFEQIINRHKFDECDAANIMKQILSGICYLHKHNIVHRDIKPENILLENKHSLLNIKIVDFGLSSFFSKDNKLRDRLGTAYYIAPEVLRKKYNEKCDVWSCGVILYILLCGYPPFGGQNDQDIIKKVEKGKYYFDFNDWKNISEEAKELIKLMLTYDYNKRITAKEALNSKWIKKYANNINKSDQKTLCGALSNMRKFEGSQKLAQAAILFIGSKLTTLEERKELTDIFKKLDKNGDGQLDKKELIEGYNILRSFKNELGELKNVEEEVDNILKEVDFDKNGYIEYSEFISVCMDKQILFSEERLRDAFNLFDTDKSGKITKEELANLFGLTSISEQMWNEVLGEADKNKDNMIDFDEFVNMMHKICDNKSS
Sequence of Protein kinase 7 (PK7), Plasmodium falciparum 3D7 (PF3D7_0213400) (Q7YTF7 1-343): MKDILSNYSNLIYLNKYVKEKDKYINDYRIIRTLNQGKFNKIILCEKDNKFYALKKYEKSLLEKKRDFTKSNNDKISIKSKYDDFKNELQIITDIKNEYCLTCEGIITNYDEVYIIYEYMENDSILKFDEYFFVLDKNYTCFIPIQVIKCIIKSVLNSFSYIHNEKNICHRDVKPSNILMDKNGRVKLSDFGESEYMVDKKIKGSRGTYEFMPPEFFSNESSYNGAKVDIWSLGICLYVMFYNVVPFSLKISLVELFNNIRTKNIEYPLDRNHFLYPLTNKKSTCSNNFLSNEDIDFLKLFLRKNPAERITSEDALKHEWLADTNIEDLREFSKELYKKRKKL
Sequence of L-lactate dehydrogenase (Plasmodium falciparum (isolate CDC / Honduras)) (Q27743 whole entry, looked up): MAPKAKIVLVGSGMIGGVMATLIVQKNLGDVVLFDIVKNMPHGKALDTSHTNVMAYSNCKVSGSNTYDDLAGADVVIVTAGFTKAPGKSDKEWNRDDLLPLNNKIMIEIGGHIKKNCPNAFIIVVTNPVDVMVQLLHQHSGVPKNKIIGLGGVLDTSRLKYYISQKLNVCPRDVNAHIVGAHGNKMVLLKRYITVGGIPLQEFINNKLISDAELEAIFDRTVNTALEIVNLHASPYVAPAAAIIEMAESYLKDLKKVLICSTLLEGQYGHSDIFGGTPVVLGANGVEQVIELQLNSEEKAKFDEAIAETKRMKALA
Sequence of Plasmodium falciparum protein kinase 6 (PK6, PF3D7_1337100) (Q8IDW1 1-305): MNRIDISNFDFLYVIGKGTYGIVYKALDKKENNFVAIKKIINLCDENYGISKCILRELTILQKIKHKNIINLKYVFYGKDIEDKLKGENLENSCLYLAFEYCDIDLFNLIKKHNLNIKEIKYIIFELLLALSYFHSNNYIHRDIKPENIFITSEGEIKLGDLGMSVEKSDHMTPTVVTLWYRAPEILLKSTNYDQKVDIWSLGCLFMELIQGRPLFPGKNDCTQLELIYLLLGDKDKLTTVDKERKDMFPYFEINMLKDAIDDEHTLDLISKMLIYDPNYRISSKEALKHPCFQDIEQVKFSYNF

Structure (SMILES) | growth inhibition [1] | inhibition [2] [%] | inhibition [3] [%] | growth inhibition [4] | outcome [5] | outcome [6] | outcome [7] | outcome [8]
Cc1cc(C(=O)Nc2ccc3c(c2)CCN3C2CCN(Cc3csc4ccccc34)C2)no1 (centres undefined) | 96% (active) | 1 | 0 | 96% (active) | inactive | inactive | inactive | inactive
COc1cccc(C(=O)Nc2ccc(-c3nc4ccccc4[nH]3)cc2)c1 | 19% | 28 | -3 | 95% (active) | inactive | inactive | inactive | inactive
O=C(Nc1cncc(NC(=O)c2ccc(Cl)c(Cl)c2)c1)c1ccc(Cl)c(Cl)c1 | 70% (active) | 12 | 0 | 101% (active) | inactive | inactive | inactive | inactive
